From PubChem BioAssay AID1159580 (chemical genetic matrix, 2015)
Several values for one entry are separate records, joined by “and”; a condition that tells them apart may be missing. Equal values may be shown once. Hit rate of the full screen: of about 5,500 compounds, about 2,000 (36%) were called active. Another 18% or so got no clear call; they are omitted. The list shows a part of the results. Values without a mark were called inactive. Cut-off read from the data, not from the text of the source: active = normalized growth mostly below about 0.91 (no sharp cut-off); inconclusive = no clear call, values can overlap the other calls; inactive = mostly above about 0.92.

Assay: chemical genetic growth profiling, strain panel (AID 1159580);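 note: tested at 20 µM; growth read once vehicle control cultures reached saturation at 30 °C; 1 = growth at the plate median or of vehicle wells; lower values mean less growth of the strain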
Settings: growth OD
[1] = S. cerevisiae deletion strains, locus YAL013W, strain DEP1, hits give low values
[2] = S. cerevisiae deletion strains, locus YBR229C, strain ROT2, hits give low values
[3] = S. cerevisiae deletion strains, locus YDL101C, strain DUN1, hits give low values
[4] = S. cerevisiae deletion strains, locus YDL134C, strain PPH21, hits give low values
[5] = S. cerevisiae deletion strains, locus YDR150W, strain NUM1, hits give low values
[6] = S. cerevisiae deletion strains, locus YEL061C, strain CIN8, hits give low values
[7] = S. cerevisiae deletion strains, locus YGR078C, strain PAC10, hits give low values
[8] = S. cerevisiae deletion strains, locus YGR229C, strain SMI1, hits give low values
[9] = S. cerevisiae deletion strains, locus YHR030C, strain SLT2, hits give low values
[10] = S. cerevisiae deletion strains, locus YJR043C, strain POL32, hits give low values
[11] = S. cerevisiae deletion strains, locus YJR075W, strain HOC1, hits give low values
[12] = S. cerevisiae deletion strains, locus YLR039C, strain RIC1, hits give low values
[13] = S. cerevisiae deletion strains, locus YLR262C, strain YPT6, hits give low values
[14] = S. cerevisiae deletion strains, locus YMR263W, strain SAP30, hits give low values
[15] = S. cerevisiae deletion strains, locus YMR307W, strain GAS1, hits give low values
[16] = S. cerevisiae deletion strains, locus YNL128W, strain TEP1, hits give low values
[17] = S. cerevisiae deletion strains, locus YNL153C, strain GIM3, hits give low values
[18] = S. cerevisiae deletion strains, locus YNL322C, strain KRE1, hits give low values
[19] = S. cerevisiae deletion strains, locus YOL006C, strain TOP1, hits give low values
[20] = S. cerevisiae deletion strains, locus YPL055C, strain LGE1, hits give low values
[21] = S. cerevisiae deletion strains, locus YPL241C, strain CIN2, hits give low values
[22] = S. cerevisiae deletion strains, locus YAL040C, strain CLN3, hits give low values
[23] = S. cerevisiae deletion strains, locus YCL061C, strain MRC1 (second series), hits give low values
[24] = S. cerevisiae deletion strains, locus YDR363W, strain ESC2, hits give low values
[25] = S. cerevisiae deletion strains, locus YER002W, strain NOP16, hits give low values
[26] = S. cerevisiae deletion strains, locus YNL175C, strain NOP13, hits give low values
[27] = S. cerevisiae deletion strains, locus YNL197C, strain WHI3, hits give low values
[28] = S. cerevisiae deletion strains, locus YNL224C, strain SQS1, hits give low values
[29] = S. cerevisiae deletion strains, locus YOR083W, strain WHI5 (second series), hits give low values

Cc1ccc(O)c(C(CCN(C(C)C)C(C)C)c2ccccc2)c1 (stereo not given)
normalized growth [1]: 1.01 | normalized growth (S. cerevisiae deletion strains, locus YBR021W, strain FUR4, hits give low values): 1 | normalized growth [2]: 1.01 | normalized growth (S. cerevisiae deletion strains, locus YCL029C, strain bik1, hits give low values): 0.998 | normalized growth (S. cerevisiae deletion strains, locus YDL035C, strain GPR1, hits give low values): 1.01 | normalized growth (S. cerevisiae deletion strains, locus YDL074C, strain BRE1, hits give low values): 1.03 | normalized growth [3]: 1.01 | normalized growth [4]: 1.02 | normalized growth (S. cerevisiae deletion strains, locus YDL185W, strain tfp1, hits give low values): 0.989 | normalized growth (S. cerevisiae deletion strains, locus YDL192W, strain arf1, hits give low values): 1 | normalized growth (S. cerevisiae deletion strains, locus YDR101C, strain arx1, hits give low values): 0.988 | normalized growth [5]: 1.01 | normalized growth (S. cerevisiae deletion strains, locus YDR162C, strain NBP2, hits give low values): 1 | normalized growth (S. cerevisiae deletion strains, locus YDR318W, strain mcm21, hits give low values): 0.991 | normalized growth (S. cerevisiae deletion strains, locus YDR388W, hits give low values): 0.983 | normalized growth (S. cerevisiae deletion strains, locus YDR502C, strain sam2, hits give low values): 0.996 | normalized growth [6]: 1.01 | normalized growth (S. cerevisiae deletion strains, locus YER110C, hits give low values): 0.995 | normalized growth (S. cerevisiae deletion strains, locus YER155C, strain BEM2, hits give low values): 1.01 | normalized growth (S. cerevisiae deletion strains, locus YER167W, strain BCK2, hits give low values): 0.994 | normalized growth (S. cerevisiae deletion strains, locus YGL078C, strain dbp3, hits give low values): 0.996 | normalized growth (S. cerevisiae deletion strains, locus YGL086W, strain mad1, hits give low values): 0.995 | normalized growth (S. cerevisiae deletion strains, locus YGL248W, strain PDE1, hits give low values): 1 | normalized growth [7]: 1.01 | normalized growth (S. cerevisiae deletion strains, locus YGR135W, strain pre9, hits give low values): 0.985 | normalized growth [8]: 0.995 | normalized growth (S. cerevisiae deletion strains, locus YGR252W, strain gcn5, hits give low values): 1 | normalized growth [9]: 1.01 and 1.03 | normalized growth (S. cerevisiae deletion strains, locus YHR079C, strain IRE1 (second series), hits give low values): 0.988 | normalized growth (S. cerevisiae deletion strains, locus YHR079C, strain IRE1, hits give low values): 0.981 | normalized growth (S. cerevisiae deletion strains, locus YHR094C, strain hxt1, hits give low values): 0.987 | normalized growth (S. cerevisiae deletion strains, locus YHR129C, strain ARP1, hits give low values): 1.02 | normalized growth (S. cerevisiae deletion strains, locus YHR200W, strain rpn10, hits give low values): 0.982 | normalized growth (S. cerevisiae deletion strains, locus YIL066C, strain RNR3, hits give low values): 1.02 | normalized growth (S. cerevisiae deletion strains, locus YIL073C, strain SPO22, hits give low values): 0.967 | normalized growth (S. cerevisiae deletion strains, locus YIL125W, strain kgd1, hits give low values): 0.985 | normalized growth (S. cerevisiae deletion strains, locus YIR030C, strain dcg1, hits give low values): 0.993 | normalized growth (S. cerevisiae deletion strains, locus YJL095W, strain BCK1, hits give low values): 1.01 | normalized growth (S. cerevisiae deletion strains, locus YJL134W, strain LCB3, hits give low values): 1 | normalized growth (S. cerevisiae deletion strains, locus YJL168C, strain set2, hits give low values): 0.99 | normalized growth (S. cerevisiae deletion strains, locus YJL187C, strain SWE1 (second series), hits give low values): 1.01 | normalized growth [10]: 1 | normalized growth (S. cerevisiae deletion strains, locus YJR066W, strain TOR1, hits give low values): 0.958 | normalized growth [11]: 1 | normalized growth (S. cerevisiae deletion strains, locus YKL009W, strain mrt4, hits give low values): 1 | normalized growth (S. cerevisiae deletion strains, locus YKL068W, hits give low values): 0.986 | normalized growth (S. cerevisiae deletion strains, locus YKL085W, strain MDH1 (second series), hits give low values): 0.99 | normalized growth (S. cerevisiae deletion strains, locus YKL085W, strain MDH1, hits give low values): 0.99 | normalized growth (S. cerevisiae deletion strains, locus YKL190W, strain CNB1, hits give low values): 1.01 | normalized growth (S. cerevisiae deletion strains, locus YKR001C, strain vps1, hits give low values): 0.999 | normalized growth [12]: 1.06 | normalized growth (S. cerevisiae deletion strains, locus YLR058C, strain SHM2, hits give low values): 1.01 | normalized growth (S. cerevisiae deletion strains, locus YLR102C, strain apc9, hits give low values): 0.992 | normalized growth (S. cerevisiae deletion strains, locus YLR113W, strain HOG1, hits give low values): 1.03 | normalized growth [13]: 1.05 | normalized growth (S. cerevisiae deletion strains, locus YLR268W, strain sec22, hits give low values): 0.984 | normalized growth (S. cerevisiae deletion strains, locus YLR330W, strain CHS5, hits give low values): 1.01 | normalized growth (S. cerevisiae deletion strains, locus YLR342W, strain FKS1 (second series), hits give low values): 1.01 | normalized growth (S. cerevisiae deletion strains, locus YLR371W, strain rom2, hits give low values): 0.972 | normalized growth (S. cerevisiae deletion strains, locus YLR418C, strain cdc73, hits give low values): 0.982 | normalized growth (S. cerevisiae deletion strains, locus YML016C, strain PPZ1, hits give low values): 1.02 | normalized growth (S. cerevisiae deletion strains, locus YML032C, strain rad52, hits give low values): 0.986 | normalized growth (S. cerevisiae deletion strains, locus YML124C, strain tub3, hits give low values): 0.991 | normalized growth (S. cerevisiae deletion strains, locus YMR078C, strain ctf18, hits give low values): 0.978 | normalized growth (S. cerevisiae deletion strains, locus YMR223W, strain ubp8, hits give low values): 0.996 | normalized growth [14]: 1.01 | normalized growth [15]: 0.993 | normalized growth (S. cerevisiae deletion strains, locus YNL067W, strain RPL9B, hits give low values): 1.01 | normalized growth [16]: 1 | normalized growth [17]: 1.01 | normalized growth (S. cerevisiae deletion strains, locus YNL183C, strain NPR1, hits give low values): 0.961 | normalized growth (S. cerevisiae deletion strains, locus YNL233W, strain BNI4, hits give low values): 1.01 | normalized growth (S. cerevisiae deletion strains, locus YNL250W, strain rad50, hits give low values): 0.981 | normalized growth (S. cerevisiae deletion strains, locus YNL271C, strain bni1, hits give low values): 0.997 | normalized growth (S. cerevisiae deletion strains, locus YNL298W, strain CLA4, hits give low values): 0.974 | normalized growth (S. cerevisiae deletion strains, locus YNL307C, strain MCK1, hits give low values): 0.996 | normalized growth [18]: 1 | normalized growth (S. cerevisiae deletion strains, locus YNR052C, strain pop2, hits give low values): 0.988 | normalized growth [19]: 1.05 | normalized growth (S. cerevisiae deletion strains, locus YOL012C, strain htz1): 0.768 | normalized growth (S. cerevisiae deletion strains, locus YOL147C, strain pex11, hits give low values): 0.986 | normalized growth (S. cerevisiae deletion strains, locus YOR061W, strain CKA2, hits give low values): 1.02 | normalized growth (S. cerevisiae deletion strains, locus YOR069W, strain VPS5, hits give low values): 1.01 | normalized growth (S. cerevisiae deletion strains, locus YOR136W, strain idh2, hits give low values): 0.983 | normalized growth (S. cerevisiae deletion strains, locus YOR144C, strain elg1, hits give low values): 0.981 | normalized growth (S. cerevisiae deletion strains, locus YOR184W, strain ser1, hits give low values): 1 | normalized growth (S. cerevisiae deletion strains, locus YOR231W, strain MKK1, hits give low values): 1 | normalized growth (S. cerevisiae deletion strains, locus YOR316C, strain cot1, hits give low values): 0.985 | normalized growth [20]: 1.01 | normalized growth [21]: 1.01 | normalized growth (S. cerevisiae deletion strains, locus YPL256C, strain CLN2, hits give low values): 0.992 | normalized growth (S. cerevisiae deletion strains, locus YPR119W, strain clb2, hits give low values): 0.98 | normalized growth (S. cerevisiae deletion strains, locus YPR141C, strain kar3, hits give low values): 0.985 | normalized growth (S. cerevisiae deletion strains, locus YPR163C, strain tif3, hits give low values): 0.977 | normalized growth (S. cerevisiae deletion strains, locus YPR167C, strain met16, hits give low values): 0.988 | normalized growth (S. cerevisiae deletion strains, strain wtn01, hits give low values): 0.988 | normalized growth (S. cerevisiae strains, strain wild type, hits give low values): 1

COc1ccc(/C=C2/C(=O)N(c3cccc(Cl)c3)N=C2C)cc1
normalized growth [1]: 0.983 | normalized growth [2]: 0.963 | normalized growth [3]: 1 | normalized growth [4]: 0.991 | normalized growth [5]: 1 | normalized growth [6]: 0.964 | normalized growth [7]: 0.962 | normalized growth [9]: 0.53 (active) | normalized growth (S. cerevisiae deletion strains, locus YHR087W, strain rtc3, hits give low values): 0.866 (active) | normalized growth (S. cerevisiae deletion strains, locus YJL187C, strain SWE1, hits give low values): 0.921 (active) | normalized growth [10]: 1.03 | normalized growth [11]: 0.934 | normalized growth [12]: 0.62 (active) | normalized growth (S. cerevisiae deletion strains, locus YLR058C, strain SHM2 (second series), hits give low values): 0.963 | normalized growth (S. cerevisiae deletion strains, locus YLR085C, strain ARP6, hits give low values): 0.744 (active) | normalized growth [13]: 0.699 (active) | normalized growth (S. cerevisiae deletion strains, locus YML094W, strain GIM5, hits give low values): 0.865 (active) | normalized growth (S. cerevisiae deletion strains, locus YMR219W, strain ESC1, hits give low values): 0.938 (active) | normalized growth [14]: 0.989 | normalized growth [17]: 0.999 | normalized growth (S. cerevisiae deletion strains, locus YNL298W, strain CLA4 (second series), hits give low values): 0.839 | normalized growth [18]: 0.973 | normalized growth (S. cerevisiae deletion strains, locus YNR030W, strain Alg12, hits give low values): 0.88 (active) | normalized growth [19]: 0.849 | normalized growth [20]: 0.961 | normalized growth [21]: 0.897 | normalized growth (S. cerevisiae deletion strains, locus YPR135W, strain CTF4, hits give low values): 0.599 (active)

Cn1c(=O)c2c(nc(/C=C/c3cccc(Cl)c3)n2C)n(C)c1=O
normalized growth [22]: 0.996 | normalized growth [23]: 0.981 | normalized growth [24]: 1.05 | normalized growth [25]: 1.01 | normalized growth [8]: 0.996 | normalized growth [16]: 0.993 | normalized growth [17]: 0.946 | normalized growth [26]: 0.969 | normalized growth [27]: 0.954 | normalized growth [28]: 0.995 | normalized growth [18]: 1.02 | normalized growth [29]: 0.964 | normalized growth [20]: 1.03 | normalized growth [21]: 0.995

Cn1cc(C(=O)OCC2CCN(CCNS(C)(=O)=O)CC2)c2ccccc21
normalized growth [22]: 1 | normalized growth [23]: 1.01 | normalized growth [5]: 1.01 | normalized growth [24]: 1 | normalized growth [25]: 1.01 | normalized growth [15]: 1 | normalized growth [16]: 1.03 | normalized growth [17]: 1.04 | normalized growth [26]: 1.05 | normalized growth [27]: 1.06 | normalized growth [28]: 1.05 | normalized growth [29]: 1.03
